TbPYK inhibitor: qHTS of Trypanosoma Brucei Inhibitors. pyruvate kinase (Trypanosoma brucei), Q57TT1. TbPYK enzyme, Kinase-Glo Plus ATP luminescence, 45 min. Potency, µM (highest dose often 76.8 µM), hits mostly inhibitors. hit rate 0.12% among 410,000. AID 624173, 2012; further: nearly all actives have a fitted effect of over 50% in size
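Glycolytic pyruvate kinase of T. brucei was incubated with substrate, test compound and 130 uM ADP for 45 minutes at room temperature. Luminescent Kinase-Glo Plus signal was measured after 10 minutes.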
LmPK inh: qHTS Assay for Inhibitors of Leishmania Mexicana Pyruvate Kinase (LmPK). Q27686. purified LmPK, Kinase-Glo ATP luminescence, 1 h. Potency, µM (top dose mostly 57.5 µM), actives largely listed as inhibitors. hit rate 0.37% among 290,000
Target sequence (Q27686 whole entry, looked up): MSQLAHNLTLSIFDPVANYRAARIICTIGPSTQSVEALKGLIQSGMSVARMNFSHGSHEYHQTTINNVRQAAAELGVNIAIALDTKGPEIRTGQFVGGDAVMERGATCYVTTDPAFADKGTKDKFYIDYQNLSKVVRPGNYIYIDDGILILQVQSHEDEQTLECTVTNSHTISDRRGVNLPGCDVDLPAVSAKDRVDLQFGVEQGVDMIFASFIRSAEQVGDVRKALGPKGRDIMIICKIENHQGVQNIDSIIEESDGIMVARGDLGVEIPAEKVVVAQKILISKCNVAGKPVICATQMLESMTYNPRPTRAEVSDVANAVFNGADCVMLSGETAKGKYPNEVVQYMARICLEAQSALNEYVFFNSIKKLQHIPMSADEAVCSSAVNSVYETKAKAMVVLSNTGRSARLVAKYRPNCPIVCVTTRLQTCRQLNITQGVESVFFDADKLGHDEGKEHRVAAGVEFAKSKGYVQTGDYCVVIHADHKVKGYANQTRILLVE
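Kinase-Glo luminescence read after 1 h RT reaction of 0.1 nM LmPK with 0.5 mM PEP and 0.1 mM ADP. Activity scaled between uninhibited and enzyme-free controls.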
NS1 function inh: qHTS Assay for Inhibitors of Influenza NS1 Protein Function | Potency, µM (doses to about 46.1 µM) | hit rate 0.4% among 270,000 | AID 2326, 2010; calls by dose curve; further: actives are rising curves; nearly all actives have a fitted effect of over 50% in size
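S. cerevisiae expressing influenza A NS1, grown in glucose, washed, then diluted 1:100 into pH 6.0 -URA galactose medium with 23 nl compound. Growth recovery read as OD600; NS1-free strain serves as control.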
AMA1-RON2 inh: qHTS for Inhibitors of AMA1-RON; Towards Development of Antimalarial Drug Lead: Primary Screen | AID 720542, 2013 | AlphaScreen AMA1-biotinylated RON2 peptide binding | Potency, µM (titrated, usually from 58.2 µM), hits mostly inhibitors | hit rate 0.2% among 360,000; further: nearly all actives have a fitted effect of over 45% in size
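AMA1 (3D7) with his tag at 25 nM final met compounds first, then biotinylated RON2 peptide at 25 nM; detection used donor plus acceptor beads, 10 µg/mL apiece, read by AlphaScreen after 30 min at room temperature.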
RE007 growth inh: qHTS Assay for Inhibitors of the HIV-1 protein Vpr; S. pombe RE007 Vpr strain, BacTiter-Glo ATP luminescence, 24 h; Potency, µM (highest dose often 92.2 µM), usual class: inhibitors; hit rate 0.21% among 360,000; AID 651644, 2012; active means well fitted falling curve with a large enough effect; inconclusive means small, poorly fitted or top-dose-only effect; inactive means no such curve, though single readings can be large or run the other way; further: nearly all actives have a fitted effect of over 50% in size
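Fission yeast strain RE007, carrying one chromosomally integrated HIV-1 vpr copy, was seeded at OD 0.01 in PMG+AL medium with 23 nL pinned compound. After 24 h at 30 °C and 99% humidity, viability was read by BacTiter-Glo luminescence.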
Each line names hits and unclear results; the compound was inactive in the other large screens. Most compounds without a hit are left out; they make up all but 0.92% or so of the library. Unless noted, the call rests on the fitted dose curve; in most records, active means well fitted curve in the direction sought with a large enough effect; inconclusive means small, poorly fitted or top-dose-only effect, or another doubt; inactive means no such curve, though single readings can be large; an effect the other way counts as inactive or inconclusive.

O=C(Nc1ccccc1)C(Cl)C(=O)c1ccccc1 (stereo unspecified)	RE007 growth inh 7.08µM
CC#CCN1c2ccccc2[C@]23C[C@@H](C(=O)OC)N(S(=O)(=O)c4ccc5c(c4)OCCN5C)C2=NC(C(=O)OC)=C(C(=O)OC)[C@H]13	none (no result: TbPYK inhibitor, NS1 function inh, AMA1-RON2 inh, RE007 growth inh)
O=C1C(=Cc2cn(-c3ccccc3)nc2-c2ccc(OCc3ccccc3)cc2)SC(=S)N1CCS(=O)(=O)O	none (no result: LmPK inh, NS1 function inh)
CCOC(=O)N1CCN(c2cc(NCCC(=O)O)c3c4c(onc24)-c2ccccc2C3=O)CC1	LmPK inh 15.8µM, AMA1-RON2 inh inconclusive, RE007 growth inh inconclusive
CCN(CC)c1ccc(/C=N/NC(=O)c2ccccn2)cc1	none
Cc1[nH]c2ccccc2c1SCc1n[nH]c(=S)n1C	TbPYK inhibitor inconclusive, LmPK inh 7.94µM, NS1 function inh inconclusive
O=C1C=CC(=O)N1c1ccc(O)cc1	TbPYK inhibitor inconclusive, RE007 growth inh 6.31µM
CCCCCCCCCCCCCCCCCC(=O)OCCO	none (no result: LmPK inh, NS1 function inh, AMA1-RON2 inh, RE007 growth inh)
CCN(CC)c1ccc(NC(=O)COC(=O)CSc2ccc(Br)cc2C)cc1	AMA1-RON2 inh 10µM
CCOC(=O)Cn1cccc1-c1nc(-c2ccc(OC)cc2)c(-c2ccc(OC)cc2)s1	none (no result: LmPK inh, NS1 function inh, AMA1-RON2 inh, RE007 growth inh)
CC[C@H](C)[C@H](NC(=O)[C@H](CO)NC(=O)[C@H](CC(N)=O)NC(=O)[C@H](CC(C)C)NC(=O)[C@H](Cc1ccc(O)cc1)NC(=O)[C@H](CCCCN)NC(=O)[C@H](CCCCN)NC(=O)[C@@H](NC(=O)[C@H](C)NC(=O)[C@H](CCSC)NC(=O)[C@H](CCC(N)=O)NC(=O)[C@H](CCCCN)NC(=O)[C@H](CCCNC(=N)N)NC(=O)[C@H](CC(C)C)NC(=O)[C@H](CCCNC(=N)N)NC(=O)[C@@H](NC(=O)[C@H](Cc1ccc(O)cc1)NC(=O)[C@H](CC(N)=O)NC(=O)[C@H](CC(=O)O)NC(=O)[C@@H](NC(=O)[C@H](Cc1ccccc1)NC(=O)[C@@H](NC(=O)[C@H](C)NC(=O)[C@H](CC(=O)O)NC(=O)[C@H](CO)NC(=O)[C@@H](N)Cc1c[nH]cn1)C(C)C)[C@@H](C)O)[C@@H](C)O)C(C)C)C(=O)N[C@@H](CC(C)C)C(=O)N[C@@H](CC(N)=O)C(=O)O	none (no result: LmPK inh, NS1 function inh, AMA1-RON2 inh, RE007 growth inh)
CCc1ccc(/C=N/NC(=O)c2ccccn2)cc1	LmPK inh 12.6µM
Clc1ccc2nc(N3CCCCC3)[nH]c2c1	none
Cc1cc(C)c(NC(=O)COC(=O)CSc2ccc(Br)cc2C)c(C)c1	none (no result: RE007 growth inh)
CCOc1ccc(NC(=O)c2ccccn2)cc1	LmPK inh 12.6µM, RE007 growth inh inconclusive
O=C(O)CCCNc1cc(N2CCN(C(=O)c3ccco3)CC2)c2noc3c2c1C(=O)c1ccccc1-3	none
COc1ccc(NC(=O)Nc2cccnc2)cc1	none (no result: NS1 function inh)
Cc1ccc(-c2nn(-c3ccccc3)cc2C=C2SC(=S)N(CCS(=O)(=O)O)C2=O)cc1	AMA1-RON2 inh 31.6µM (no result: LmPK inh, NS1 function inh)
O=C1C=CC(=O)N1c1ccc(OC(F)F)cc1	TbPYK inhibitor 11.2µM, RE007 growth inh 2.82µM
Cn1c(Cc2c[nH]c3ccccc23)n[nH]c1=S	TbPYK inhibitor 17.8µM
CN1CCN(c2cc(N3CCN(C(=O)c4ccco4)CC3)c3c4c(onc24)-c2ccccc2C3=O)CC1	AMA1-RON2 inh 17.8µM
Cc1[nH]c2ccccc2c1Cc1n[nH]c(=S)n1C	TbPYK inhibitor inconclusive
COc1ccc(-c2n[nH]c(=S)n2-c2ccc3c(c2)OCCO3)cc1OC	TbPYK inhibitor inconclusive, LmPK inh inconclusive
O=C1c2ccccc2-c2onc3c(N4CCN(CCO)CC4)cc(N4CCN(C(=O)c5ccco5)CC4)c1c23	AMA1-RON2 inh 14.1µM
C=CCN1c2ccccc2[C@]23C[C@@H](C(=O)OC)N(S(=O)(=O)c4c(C)noc4C)C2=NC(C(=O)OC)=C(C(=O)OC)[C@H]13	none (no result: TbPYK inhibitor, NS1 function inh, AMA1-RON2 inh, RE007 growth inh)
O=c1c(Cl)c(N2CCCCC2)cnn1-c1nc2ccccc2[nH]1	TbPYK inhibitor inconclusive, LmPK inh 14.1µM
CCOc1ccc(NC(=O)Nc2cccnc2)cc1	LmPK inh 25.1µM, RE007 growth inh inconclusive

Screening results from PubChem BioAssay.
